Molecules are shown by their SMILES.

The first experiment has as its target T1, Tyrosyl-tRNA synthetase, putative (Trypanosoma cruzi (strain CL Brener)) (UniProt Q4DSP6).
T1 sequence (whole entry): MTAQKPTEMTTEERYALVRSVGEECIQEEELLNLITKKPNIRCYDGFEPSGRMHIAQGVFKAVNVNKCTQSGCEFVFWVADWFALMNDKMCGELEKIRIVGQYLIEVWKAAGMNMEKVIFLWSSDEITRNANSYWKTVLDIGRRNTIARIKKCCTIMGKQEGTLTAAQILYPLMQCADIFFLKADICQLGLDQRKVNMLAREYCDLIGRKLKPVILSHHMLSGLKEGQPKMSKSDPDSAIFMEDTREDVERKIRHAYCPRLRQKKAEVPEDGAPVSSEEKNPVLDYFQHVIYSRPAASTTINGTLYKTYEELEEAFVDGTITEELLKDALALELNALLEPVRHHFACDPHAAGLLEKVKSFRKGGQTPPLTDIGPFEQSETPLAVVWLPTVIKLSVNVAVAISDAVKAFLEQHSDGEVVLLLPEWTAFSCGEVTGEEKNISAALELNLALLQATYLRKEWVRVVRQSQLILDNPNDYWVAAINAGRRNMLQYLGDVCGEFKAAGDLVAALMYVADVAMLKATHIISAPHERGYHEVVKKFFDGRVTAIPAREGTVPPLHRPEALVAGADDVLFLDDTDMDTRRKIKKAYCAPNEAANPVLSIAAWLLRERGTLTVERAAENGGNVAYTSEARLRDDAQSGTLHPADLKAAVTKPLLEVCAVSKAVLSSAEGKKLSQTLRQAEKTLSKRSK
Nature of the experiment: Trypanosoma cruzi tyrosyl tRNA synthetase (TcYRS) SOP. It is filed as functional. Details: scale not given: direction of the effect not stated beside the values. To be noted: 30 µM.
As to `CS(=O)(=O)NCCCNC(=O)c1cccnc1O`, the Percent Effect was found to be 8.54%. Same read-out and setting: the value for `Fc1ccc(CNCC2OCCc3cn(CC4CC4)nc32)cc1` (centres undefined) was 7.69%. Still for that read-out and setting: to `O=C(c1cccnc1-n1cncn1)N1CCN(CC2CC2)CC1` belongs 9.76%; to `COc1ccccc1OC1(C(=O)O)CCN(c2nccnc2C)CC1`, 23.5%.

As to `Cc1csc(CNC(=O)NCCc2ccc3c(c2)OCCO3)n1`, the Percent Effect was determined as 23.5%. Same read-out and setting: the value for `CCOCC(O)CN1CCN(C(=O)CC(C)(C)C)CC1` (centres undefined) was 3.7%; that for `CN1C(=O)C(c2cccnc2)CC12CCN(C(=O)c1cccn1C)CC2` (centres undefined) was -2.5%; that for `Cc1ccc(S(=O)(=O)N2C[C@H]3C[C@H](NC(=O)c4ccn(C)n4)[C@H]3C2)cc1` was 9.09%. Still for that read-out and setting: to `CN(Cc1ccc(F)cc1)C(=O)NCc1nnc2n1CCCCC2` belongs 13.9%. With `O=C(Nc1cc(C(F)(F)F)c[nH]c1=O)N1CCCSCC1`, the Percent Effect was determined as 12.2%. On the same count and under the same terms, the value for `c1cc(CN2CCN(Cc3cscn3)CC2)cs1` was 2.35%. Turning to `Cc1noc([C@@H]2C[C@H]3OCC[C@H]3N(S(=O)(=O)c3cccnc3)C2)n1`, the Percent Effect came out at 11.1%. On to `CCn1cnnc1C1CCN(C(=O)c2ccccc2OC)CC1`, for which the Percent Effect amounted to 7.32%. Same read-out and setting: the value for `O=C(c1ccccc1-c1ccccc1)N1CCOC2(CNCCOC2)C1` (centres undefined) was 14.6%; that for `COc1ccc(C(=O)N(C)Cc2cccc(C#N)c2)c(OC)c1OC` was 3.66%.

As to `CNC(=O)[C@@]12CCCN(c3ncccn3)[C@@H]1CN(C(=O)NC(C)C)C2`, the Percent Effect is 14.1%.

With `O=C1CC(NCc2ccncc2)CN1Cc1cccc(F)c1` (centres undefined), the Percent Effect amounted to 2.44%. In the case of `CS(=O)(=O)NC[C@@H]1OC[C@H]2CN(C(=O)c3ccc[nH]3)CC[C@H]21`, the Percent Effect was -628%. Consider `Cc1nccn1C1CCCN(C(=O)c2cc3ccccc3[nH]2)C1` (centres undefined), for which the Percent Effect was -3.8%. Consider `CS(=O)(=O)N1CCC(O)(Cn2c(C3CC3)nc3ccccc3c2=O)CC1`, for which the Percent Effect is -3.9%.

The target of another experiment is Chromo domain-containing protein 1 (Saccharomyces cerevisiae (strain ATCC 204508 / S288c) (Baker's yeast)) (UniProt P32657). The experiment in a line: ScCHD-1 Enzyme Inhibition Assay. It is filed as functional. The conditions noted are these: 30 µM. Details: scale not given: in the data most compounds retested in dose-response had high values.
Chromo domain-containing protein 1 (Saccharomyces cerevisiae (strain ATCC 204508 / S288c) (Baker's yeast)), sequence (P32657 whole entry, the tested form may be a part): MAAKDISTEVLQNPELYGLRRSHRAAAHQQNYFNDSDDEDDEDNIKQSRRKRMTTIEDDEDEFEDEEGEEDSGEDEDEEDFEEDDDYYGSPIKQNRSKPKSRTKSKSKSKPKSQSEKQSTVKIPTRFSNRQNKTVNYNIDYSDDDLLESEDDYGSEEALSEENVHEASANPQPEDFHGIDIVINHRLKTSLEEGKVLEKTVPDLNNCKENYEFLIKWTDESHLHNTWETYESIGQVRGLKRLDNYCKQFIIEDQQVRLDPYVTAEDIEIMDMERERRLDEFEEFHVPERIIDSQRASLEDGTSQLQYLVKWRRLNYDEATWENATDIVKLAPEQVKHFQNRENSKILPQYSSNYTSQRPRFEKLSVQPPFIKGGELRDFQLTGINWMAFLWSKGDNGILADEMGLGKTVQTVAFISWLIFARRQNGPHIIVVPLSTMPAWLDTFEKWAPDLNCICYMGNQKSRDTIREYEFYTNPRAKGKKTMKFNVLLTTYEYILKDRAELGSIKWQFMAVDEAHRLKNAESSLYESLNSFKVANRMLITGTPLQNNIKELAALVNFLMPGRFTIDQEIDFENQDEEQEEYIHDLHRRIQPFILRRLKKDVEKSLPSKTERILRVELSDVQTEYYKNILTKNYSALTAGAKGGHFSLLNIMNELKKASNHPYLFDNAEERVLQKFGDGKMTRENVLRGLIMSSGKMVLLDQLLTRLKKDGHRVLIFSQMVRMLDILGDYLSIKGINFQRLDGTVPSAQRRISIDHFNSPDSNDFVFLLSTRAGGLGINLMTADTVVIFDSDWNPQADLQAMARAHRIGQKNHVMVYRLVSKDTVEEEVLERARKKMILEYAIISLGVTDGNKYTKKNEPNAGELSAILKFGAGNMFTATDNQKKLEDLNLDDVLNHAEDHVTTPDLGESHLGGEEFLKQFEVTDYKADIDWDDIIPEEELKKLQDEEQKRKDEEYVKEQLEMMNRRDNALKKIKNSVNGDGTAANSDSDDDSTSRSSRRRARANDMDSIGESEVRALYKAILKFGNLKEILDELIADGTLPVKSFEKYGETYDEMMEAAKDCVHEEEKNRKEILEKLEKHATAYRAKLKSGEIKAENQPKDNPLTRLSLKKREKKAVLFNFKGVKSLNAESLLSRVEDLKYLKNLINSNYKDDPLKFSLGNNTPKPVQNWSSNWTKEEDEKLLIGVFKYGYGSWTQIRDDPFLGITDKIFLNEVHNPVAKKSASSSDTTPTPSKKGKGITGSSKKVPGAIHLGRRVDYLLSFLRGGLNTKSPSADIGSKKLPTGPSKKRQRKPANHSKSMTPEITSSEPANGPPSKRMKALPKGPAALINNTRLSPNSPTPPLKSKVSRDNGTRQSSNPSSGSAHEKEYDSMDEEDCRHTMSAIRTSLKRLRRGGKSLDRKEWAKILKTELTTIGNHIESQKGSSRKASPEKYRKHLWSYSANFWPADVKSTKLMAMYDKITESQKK
For the molecule `Cc1nc(CO[C@@H]2CN(Cc3cnn(C)c3)[C@@H]3COC[C@@H]32)cs1`, the Percent Effect is 3.26%. Regarding `CC(=O)N1CCN(Cc2csc(-c3cnn(C)c3)n2)CC1`, the Percent Effect was -7.33%. On the same count and under the same terms, the value for `CC1CN(CC(=O)Nc2nncs2)CCN1c1nccs1` (centres undefined) was -4.83%. The same measure, in the same setting: the value for `CC(OCC1CC1)C(=O)N1CCCN(Cc2cnn(C)c2)CC1` (centres undefined) was -21.4%. The same measure, in the same setting: the value for `O=S(=O)(CCNCc1cccc2c1OCCO2)N1CCOCC1` was -2.36%; that for `Cc1ccccc1[C@@H]1CN(C(=O)c2ccc3[nH]nnc3c2)C[C@H]1C(=O)O` was 2.93%. On to `CC1CCN(C(CNC(=O)CCn2cccn2)c2cccs2)CC1` (centres undefined), for which the Percent Effect was -5.13%. Still for that read-out and setting: the value for `Cc1ccc(NC2CCN(C(=O)COCC(F)(F)F)CC2)nn1` was 3.78%; that for `Cn1cc(CN2CCCC3(CCN(c4nncs4)C3)C2)cn1` (centres undefined) was -0.679%. The same measure, in the same setting: the value for `Cc1nc(Cn2nc(C3CCNCC3)n(Cc3ccccc3)c2=O)no1` was -4.29%; that for `CC(C)(C)c1cnc(CN2CCC(c3ccnn3CCO)CC2)o1` was -1.55%.

As to `Cc1nc(COC[C@@H]2CC[C@H]3[C@H](CCN3c3ncccn3)O2)cs1`, the Percent Effect came out at 2.8%. Still for that read-out and setting: to `CC(=O)N(Cc1ncc(C)o1)C1CCN(Cc2noc(C)n2)C1` (centres undefined) belongs 2.25%; to `Cc1cc(CN(C)C2CCCN(Cc3noc(C4CC4)n3)C2)no1` (centres undefined), -9.14%; to `COCC1CN(C(=O)C2=CCCCC2)Cc2cnn(CC3CC3)c21` (centres undefined), -9.46%. On to `CC(=O)N1CCCN(C(=O)NCCc2ccc(Cl)s2)CC1`, for which the Percent Effect was determined as 7.14%. As to `CCc1nnc(CN(C)c2nc(C3CCCC3)nc3c2cnn3C)o1`, the Percent Effect is -2.84%. For the molecule `COc1ccc(-c2cc(C3CCCCCN3S(=O)(=O)N(C)C)on2)cc1` (centres undefined), the Percent Effect was -12.7%. The same measure, in the same setting: to `O=C(N[C@@H]1CN(Cc2ccccc2)C[C@@H]2CCCO[C@@H]21)C1CC1` belongs -7.85%; to `CS(=O)(=O)NCCCNC(=O)c1cccnc1O`, -4.62%. With `Fc1ccc(CNCC2OCCc3cn(CC4CC4)nc32)cc1` (centres undefined), the Percent Effect amounted to 8.43%. Still for that read-out and setting: to `O=C(c1cccnc1-n1cncn1)N1CCN(CC2CC2)CC1` belongs -2.97%; to `COc1ccccc1OC1(C(=O)O)CCN(c2nccnc2C)CC1`, -6.84%. Same read-out and setting: to `Cc1csc(CNC(=O)NCCc2ccc3c(c2)OCCO3)n1` belongs -17.6%. Same read-out and setting: the value for `CCOCC(O)CN1CCN(C(=O)CC(C)(C)C)CC1` (centres undefined) was 1.7%; that for `CN1C(=O)C(c2cccnc2)CC12CCN(C(=O)c1cccn1C)CC2` (centres undefined) was -4.59%. Regarding `Cc1ccc(S(=O)(=O)N2C[C@H]3C[C@H](NC(=O)c4ccn(C)n4)[C@H]3C2)cc1`, the Percent Effect is -25.8%. In the case of `CN(Cc1ccc(F)cc1)C(=O)NCc1nnc2n1CCCCC2`, the Percent Effect was -15%.

As for `O=C(Nc1cc(C(F)(F)F)c[nH]c1=O)N1CCCSCC1`, the Percent Effect was -1.96%. Consider `c1cc(CN2CCN(Cc3cscn3)CC2)cs1`, for which the Percent Effect is -6.18%.

As for `Cc1noc([C@@H]2C[C@H]3OCC[C@H]3N(S(=O)(=O)c3cccnc3)C2)n1`, the Percent Effect was -6.9%. For the molecule `CCn1cnnc1C1CCN(C(=O)c2ccccc2OC)CC1`, the Percent Effect was -3.6%. On the same count and under the same terms, the value for `O=C(c1ccccc1-c1ccccc1)N1CCOC2(CNCCOC2)C1` (centres undefined) was -1.37%. Consider `COc1ccc(C(=O)N(C)Cc2cccc(C#N)c2)c(OC)c1OC`, for which the Percent Effect is -2.24%. For the molecule `CNC(=O)[C@@]12CCCN(c3ncccn3)[C@@H]1CN(C(=O)NC(C)C)C2`, the Percent Effect is -12.4%. Same read-out and setting: to `O=C1CC(NCc2ccncc2)CN1Cc1cccc(F)c1` (centres undefined) belongs -0.358%; to `CS(=O)(=O)NC[C@@H]1OC[C@H]2CN(C(=O)c3ccc[nH]3)CC[C@H]21`, -2.84%; to `Cc1nccn1C1CCCN(C(=O)c2cc3ccccc3[nH]2)C1` (centres undefined), -6.65%. The same measure, in the same setting: the value for `CS(=O)(=O)N1CCC(O)(Cn2c(C3CC3)nc3ccccc3c2=O)CC1` was 7%.

The record behind these values is ChEMBL document CHEMBL3988442, “University of Dundee, Small-Polar-MMV Screening Library” (2021).
